Test results from the supplement of paper PMC11732987, “Enantioselective OTUD7B fragment discovery through chemoproteomics screening and high-throughput optimisation” (Communications Chemistry, 2025).

What was measured:
Assay in all cases: log2 ratio of Biotin-Ahx-Ub-VS probe labelling (fragment/DMSO); higher = less target engagement (more negative = stronger competition), active = hit call of the paper (q ≤ 0.05, log2 ratio ≤ -1)
Settings in all cases: compound concentration: 200 uM; treatment time: 3 h
USP34 = USP34 (UniProt Q70CQ2)
USP34, sequence (Q70CQ2 whole entry, the tested form may be a part): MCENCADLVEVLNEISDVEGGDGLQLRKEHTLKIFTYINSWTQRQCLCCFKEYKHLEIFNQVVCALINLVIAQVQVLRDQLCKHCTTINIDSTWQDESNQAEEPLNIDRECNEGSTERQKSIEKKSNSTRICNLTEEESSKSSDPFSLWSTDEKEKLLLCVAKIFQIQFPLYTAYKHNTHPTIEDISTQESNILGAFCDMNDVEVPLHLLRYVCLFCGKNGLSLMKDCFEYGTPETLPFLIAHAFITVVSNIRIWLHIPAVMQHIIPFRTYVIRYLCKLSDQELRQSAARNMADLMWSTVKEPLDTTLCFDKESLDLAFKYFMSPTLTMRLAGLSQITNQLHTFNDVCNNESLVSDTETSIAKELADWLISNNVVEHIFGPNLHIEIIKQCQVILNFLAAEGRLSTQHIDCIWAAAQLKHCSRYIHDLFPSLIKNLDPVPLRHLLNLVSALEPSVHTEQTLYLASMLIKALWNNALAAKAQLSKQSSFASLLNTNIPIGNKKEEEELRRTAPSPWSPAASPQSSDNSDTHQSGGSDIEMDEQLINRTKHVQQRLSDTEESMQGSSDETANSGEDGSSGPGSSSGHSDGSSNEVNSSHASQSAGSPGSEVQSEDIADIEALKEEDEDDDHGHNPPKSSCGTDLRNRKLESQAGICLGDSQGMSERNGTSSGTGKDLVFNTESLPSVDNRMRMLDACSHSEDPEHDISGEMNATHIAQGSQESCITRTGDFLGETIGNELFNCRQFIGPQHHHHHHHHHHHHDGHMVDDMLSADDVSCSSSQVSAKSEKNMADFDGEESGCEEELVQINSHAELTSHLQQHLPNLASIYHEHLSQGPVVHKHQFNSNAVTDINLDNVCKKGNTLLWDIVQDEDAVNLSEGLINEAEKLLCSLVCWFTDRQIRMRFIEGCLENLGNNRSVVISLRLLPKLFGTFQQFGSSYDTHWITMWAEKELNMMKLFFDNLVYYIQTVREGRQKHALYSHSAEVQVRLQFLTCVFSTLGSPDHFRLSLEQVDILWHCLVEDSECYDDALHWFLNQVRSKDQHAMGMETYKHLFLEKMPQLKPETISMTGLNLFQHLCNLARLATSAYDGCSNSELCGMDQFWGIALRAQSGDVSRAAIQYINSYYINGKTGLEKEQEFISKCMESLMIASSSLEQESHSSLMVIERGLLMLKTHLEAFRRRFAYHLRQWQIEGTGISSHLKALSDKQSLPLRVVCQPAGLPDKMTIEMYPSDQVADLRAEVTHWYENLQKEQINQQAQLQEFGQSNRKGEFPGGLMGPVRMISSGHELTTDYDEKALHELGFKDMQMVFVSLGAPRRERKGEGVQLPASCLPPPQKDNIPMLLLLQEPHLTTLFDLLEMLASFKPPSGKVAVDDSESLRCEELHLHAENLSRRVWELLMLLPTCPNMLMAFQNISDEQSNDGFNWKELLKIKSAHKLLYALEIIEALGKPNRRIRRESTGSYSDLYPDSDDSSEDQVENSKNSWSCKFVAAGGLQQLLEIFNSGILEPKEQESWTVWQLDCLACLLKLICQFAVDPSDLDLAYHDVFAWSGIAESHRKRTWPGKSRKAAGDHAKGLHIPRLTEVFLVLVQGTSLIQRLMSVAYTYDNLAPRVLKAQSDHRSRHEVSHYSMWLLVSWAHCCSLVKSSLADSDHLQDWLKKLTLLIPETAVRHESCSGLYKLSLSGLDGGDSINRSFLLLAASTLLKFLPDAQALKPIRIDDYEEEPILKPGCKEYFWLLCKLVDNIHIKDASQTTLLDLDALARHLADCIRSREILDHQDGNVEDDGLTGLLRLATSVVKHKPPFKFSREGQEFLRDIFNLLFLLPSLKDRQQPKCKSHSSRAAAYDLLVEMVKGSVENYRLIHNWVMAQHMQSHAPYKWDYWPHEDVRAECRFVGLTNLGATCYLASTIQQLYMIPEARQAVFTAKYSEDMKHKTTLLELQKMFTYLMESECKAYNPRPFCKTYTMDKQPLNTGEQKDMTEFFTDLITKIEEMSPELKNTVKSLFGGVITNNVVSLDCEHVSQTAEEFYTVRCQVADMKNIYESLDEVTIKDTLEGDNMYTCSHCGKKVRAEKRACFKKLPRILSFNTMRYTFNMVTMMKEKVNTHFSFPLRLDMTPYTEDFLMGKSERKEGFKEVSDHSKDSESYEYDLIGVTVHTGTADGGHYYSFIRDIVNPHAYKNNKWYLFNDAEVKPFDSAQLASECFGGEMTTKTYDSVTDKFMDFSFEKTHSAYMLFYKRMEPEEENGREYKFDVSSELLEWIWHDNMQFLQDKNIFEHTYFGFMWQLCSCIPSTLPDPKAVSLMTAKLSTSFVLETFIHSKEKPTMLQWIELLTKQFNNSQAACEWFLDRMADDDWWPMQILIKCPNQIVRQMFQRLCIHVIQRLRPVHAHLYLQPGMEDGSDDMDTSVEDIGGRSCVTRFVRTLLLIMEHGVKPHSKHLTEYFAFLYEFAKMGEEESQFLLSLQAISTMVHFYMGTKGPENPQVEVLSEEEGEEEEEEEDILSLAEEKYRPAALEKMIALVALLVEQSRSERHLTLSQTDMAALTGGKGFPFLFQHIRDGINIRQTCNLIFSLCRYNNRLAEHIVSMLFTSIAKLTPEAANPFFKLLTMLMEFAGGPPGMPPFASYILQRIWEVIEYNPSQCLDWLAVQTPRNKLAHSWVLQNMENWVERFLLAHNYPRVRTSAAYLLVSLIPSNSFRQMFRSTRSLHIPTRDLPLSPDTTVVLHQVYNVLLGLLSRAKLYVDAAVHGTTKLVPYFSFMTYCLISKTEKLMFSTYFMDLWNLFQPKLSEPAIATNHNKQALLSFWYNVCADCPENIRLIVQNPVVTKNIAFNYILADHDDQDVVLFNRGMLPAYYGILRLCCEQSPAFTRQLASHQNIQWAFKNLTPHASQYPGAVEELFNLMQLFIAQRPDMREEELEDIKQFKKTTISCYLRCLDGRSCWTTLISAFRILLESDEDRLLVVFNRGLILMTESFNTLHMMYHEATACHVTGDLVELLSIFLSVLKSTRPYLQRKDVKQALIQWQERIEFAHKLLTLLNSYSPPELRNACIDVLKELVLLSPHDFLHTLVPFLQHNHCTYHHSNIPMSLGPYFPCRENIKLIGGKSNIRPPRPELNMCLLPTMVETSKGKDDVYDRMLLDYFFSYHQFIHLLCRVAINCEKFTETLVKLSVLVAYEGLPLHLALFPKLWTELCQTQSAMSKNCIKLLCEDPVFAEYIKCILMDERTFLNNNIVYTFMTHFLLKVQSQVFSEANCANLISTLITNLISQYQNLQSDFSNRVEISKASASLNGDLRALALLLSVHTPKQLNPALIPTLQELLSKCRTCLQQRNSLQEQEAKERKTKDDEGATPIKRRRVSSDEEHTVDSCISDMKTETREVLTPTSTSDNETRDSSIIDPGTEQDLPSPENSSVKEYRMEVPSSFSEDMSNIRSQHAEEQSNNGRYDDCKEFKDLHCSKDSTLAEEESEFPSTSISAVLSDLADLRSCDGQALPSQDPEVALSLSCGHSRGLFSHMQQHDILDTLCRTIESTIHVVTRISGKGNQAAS
In short: (§1)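 HEK293T lysate (495 µg per sample, in Tris/CHAPS/IGEPAL buffer with protease inhibitors) was treated in triplicate with fragment at 200 µM or with DMSO for 3 h. It was then treated with Biotin-Ahx-Ub-VS (0.5 µM final) for 1 h. Labelled DUBs were NeutrAvidin-enriched, digested with LysC and trypsin, and run by diaPASEF LC-MS/MS. Spectronaut label-free quantities were global-median-normalised. Values are average log2 ratios fragment/DMSO by unpaired t-test, using proteins with ≥2 unique peptides.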

USP36 = biological target: T1, USP36 (UniProt Q9P275)
T1 sequence (whole entry): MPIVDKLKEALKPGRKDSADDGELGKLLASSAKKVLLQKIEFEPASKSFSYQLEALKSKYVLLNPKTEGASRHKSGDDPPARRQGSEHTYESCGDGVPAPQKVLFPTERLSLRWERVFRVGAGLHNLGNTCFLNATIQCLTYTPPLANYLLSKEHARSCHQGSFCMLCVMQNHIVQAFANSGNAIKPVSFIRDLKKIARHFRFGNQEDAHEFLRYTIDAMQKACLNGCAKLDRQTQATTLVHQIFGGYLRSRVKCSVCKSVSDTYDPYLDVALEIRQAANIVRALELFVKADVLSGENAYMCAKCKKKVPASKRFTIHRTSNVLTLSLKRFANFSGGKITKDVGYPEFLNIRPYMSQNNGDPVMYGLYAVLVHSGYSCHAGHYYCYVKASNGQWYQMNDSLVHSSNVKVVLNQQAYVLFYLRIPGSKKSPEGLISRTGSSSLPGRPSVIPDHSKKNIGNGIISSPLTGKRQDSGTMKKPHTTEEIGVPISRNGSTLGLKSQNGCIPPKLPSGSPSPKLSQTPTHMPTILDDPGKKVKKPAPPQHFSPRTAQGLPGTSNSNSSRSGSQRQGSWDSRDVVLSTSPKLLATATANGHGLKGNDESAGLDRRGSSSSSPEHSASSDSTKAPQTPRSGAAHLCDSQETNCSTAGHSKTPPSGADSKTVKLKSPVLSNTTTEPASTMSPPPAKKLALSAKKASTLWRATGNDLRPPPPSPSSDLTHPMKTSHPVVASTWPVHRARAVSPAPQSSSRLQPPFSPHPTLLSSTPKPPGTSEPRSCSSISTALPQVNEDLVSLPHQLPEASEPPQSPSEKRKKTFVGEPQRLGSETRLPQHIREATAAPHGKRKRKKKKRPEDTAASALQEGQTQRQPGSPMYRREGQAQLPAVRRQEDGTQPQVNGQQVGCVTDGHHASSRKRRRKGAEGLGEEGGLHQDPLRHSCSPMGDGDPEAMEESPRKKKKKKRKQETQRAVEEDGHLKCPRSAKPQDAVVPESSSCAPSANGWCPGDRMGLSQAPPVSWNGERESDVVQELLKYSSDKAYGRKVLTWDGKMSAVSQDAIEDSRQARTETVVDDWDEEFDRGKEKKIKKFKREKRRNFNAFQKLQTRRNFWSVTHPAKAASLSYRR
In short: as §1

USP38 = biological target: T2, USP38 (UniProt Q8NB14)
T2 sequence (whole entry): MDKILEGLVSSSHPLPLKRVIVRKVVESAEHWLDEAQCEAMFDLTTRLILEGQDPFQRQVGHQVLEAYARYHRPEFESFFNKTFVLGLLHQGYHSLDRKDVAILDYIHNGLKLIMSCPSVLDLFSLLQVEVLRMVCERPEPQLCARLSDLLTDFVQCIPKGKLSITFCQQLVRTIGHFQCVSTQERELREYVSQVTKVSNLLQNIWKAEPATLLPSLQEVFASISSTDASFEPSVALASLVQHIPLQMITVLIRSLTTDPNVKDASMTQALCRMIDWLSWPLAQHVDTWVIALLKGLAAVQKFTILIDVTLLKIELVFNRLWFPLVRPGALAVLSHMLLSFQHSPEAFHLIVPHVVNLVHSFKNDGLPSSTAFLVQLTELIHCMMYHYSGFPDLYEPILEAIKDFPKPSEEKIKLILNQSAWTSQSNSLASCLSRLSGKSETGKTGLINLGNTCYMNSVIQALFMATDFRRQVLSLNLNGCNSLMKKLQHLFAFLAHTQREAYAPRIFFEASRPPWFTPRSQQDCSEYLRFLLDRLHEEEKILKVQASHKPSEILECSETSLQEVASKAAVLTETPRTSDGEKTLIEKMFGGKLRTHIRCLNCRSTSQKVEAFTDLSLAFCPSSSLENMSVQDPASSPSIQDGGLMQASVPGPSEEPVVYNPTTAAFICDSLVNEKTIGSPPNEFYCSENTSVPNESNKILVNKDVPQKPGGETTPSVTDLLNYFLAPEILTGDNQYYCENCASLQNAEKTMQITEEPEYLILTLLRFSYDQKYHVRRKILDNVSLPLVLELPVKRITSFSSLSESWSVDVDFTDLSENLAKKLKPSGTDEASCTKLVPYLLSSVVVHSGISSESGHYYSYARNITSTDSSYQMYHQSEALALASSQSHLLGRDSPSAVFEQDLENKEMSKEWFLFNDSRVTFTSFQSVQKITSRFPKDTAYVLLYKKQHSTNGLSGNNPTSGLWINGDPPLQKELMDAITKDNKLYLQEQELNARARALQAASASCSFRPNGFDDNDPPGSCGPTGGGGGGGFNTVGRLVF
In short: as §1

USP39 = biological target: T3, USP39 (UniProt Q53GS9)
T3 sequence (whole entry): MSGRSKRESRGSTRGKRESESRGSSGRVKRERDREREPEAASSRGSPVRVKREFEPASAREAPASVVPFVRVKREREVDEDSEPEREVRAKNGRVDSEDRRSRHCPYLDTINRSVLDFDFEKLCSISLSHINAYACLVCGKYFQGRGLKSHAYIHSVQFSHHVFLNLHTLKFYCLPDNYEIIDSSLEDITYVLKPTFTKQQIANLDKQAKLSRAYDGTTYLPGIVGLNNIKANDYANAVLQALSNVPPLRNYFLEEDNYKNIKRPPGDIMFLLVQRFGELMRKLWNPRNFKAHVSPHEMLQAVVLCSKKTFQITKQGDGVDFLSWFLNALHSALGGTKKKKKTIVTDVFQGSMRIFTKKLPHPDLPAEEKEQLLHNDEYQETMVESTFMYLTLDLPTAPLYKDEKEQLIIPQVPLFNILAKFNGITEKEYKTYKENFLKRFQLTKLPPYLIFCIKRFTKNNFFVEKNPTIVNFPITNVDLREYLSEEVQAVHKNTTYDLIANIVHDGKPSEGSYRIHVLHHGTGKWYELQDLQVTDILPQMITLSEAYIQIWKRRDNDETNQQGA
In short: as §1

USP4 = biological target: T4, USP4 (UniProt Q13107)
T4 sequence (whole entry): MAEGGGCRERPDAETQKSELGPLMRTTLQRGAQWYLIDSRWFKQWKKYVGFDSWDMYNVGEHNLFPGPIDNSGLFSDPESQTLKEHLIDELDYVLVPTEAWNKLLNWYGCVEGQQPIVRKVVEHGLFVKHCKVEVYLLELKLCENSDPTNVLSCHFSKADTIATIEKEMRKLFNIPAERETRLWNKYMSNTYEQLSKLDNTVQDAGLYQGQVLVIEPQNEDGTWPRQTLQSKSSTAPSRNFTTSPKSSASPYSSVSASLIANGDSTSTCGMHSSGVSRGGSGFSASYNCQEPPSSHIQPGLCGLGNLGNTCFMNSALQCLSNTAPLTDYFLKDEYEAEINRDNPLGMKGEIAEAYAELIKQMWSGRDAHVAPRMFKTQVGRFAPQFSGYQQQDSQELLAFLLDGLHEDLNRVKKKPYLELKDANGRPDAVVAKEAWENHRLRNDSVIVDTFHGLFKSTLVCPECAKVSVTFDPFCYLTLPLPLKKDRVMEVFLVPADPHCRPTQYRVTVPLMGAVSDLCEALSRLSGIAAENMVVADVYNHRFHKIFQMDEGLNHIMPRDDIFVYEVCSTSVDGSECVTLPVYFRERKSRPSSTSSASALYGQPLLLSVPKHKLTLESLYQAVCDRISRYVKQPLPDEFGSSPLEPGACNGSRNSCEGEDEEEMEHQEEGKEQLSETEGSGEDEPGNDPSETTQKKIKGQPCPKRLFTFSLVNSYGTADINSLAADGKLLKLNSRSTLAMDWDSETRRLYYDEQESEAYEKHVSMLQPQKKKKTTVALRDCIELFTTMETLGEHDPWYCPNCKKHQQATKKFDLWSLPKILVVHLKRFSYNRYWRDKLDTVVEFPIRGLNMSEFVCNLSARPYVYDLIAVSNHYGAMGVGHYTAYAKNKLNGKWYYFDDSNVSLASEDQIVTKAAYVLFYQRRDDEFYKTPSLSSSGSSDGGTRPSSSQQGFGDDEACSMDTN
In short: as §1

Measured: log2 ratio of Biotin-Ahx-Ub-VS probe labelling

O=C(CCl)N(C1CCCC1)C1CCS(=O)(=O)C1 (stereo not given)
inactive: USP34 -0.0865 | USP36 -0.298 | USP38 -0.0626 | USP39 0.151 | USP4 0.0894
